GLP1R inv ag – qHTS of GLP-1 Receptor Inverse Agonists (Inhibition Mode) | Glucagon-like peptide 1 receptor (Homo sapiens), P43220 | Potency, µM (top dose mostly 38.3 µM), for inactives: top-dose activity change, negative = inhibition, most hits filed as inhibitors | HEK293 GLP-1R CRE-luciferase, luminescence, 24 h; GLP-1R form is constitutively active | 410,000 compounds, 1.6% hits; also: % is scaled to controls: 0 for no effect and ±100 for the full control effect; nearly all actives have a fitted effect of over 55% in size
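Seeding at 200 cells/uL, 12 h culture, 24 hr compound treatment, then luciferase reagent and a luminescence read; cells are HEK293 stably expressing a constitutively active GLP-1R plus cAMP-responsive luciferase.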
GLP-1R agonist – qHTS of GLP-1 Receptor Agonists. Glucagon-like peptide 1 receptor (Homo sapiens), P43220. HEK293 GLP-1R CRE-luciferase, luminescence, 4-6 h; cells express a hypersensitive GLP-1R form. Potency, µM (titrated, usually from 45.6 µM), without a hit: at the highest dose activation, usual class: activators. 380,000 compounds, 0.007% hits. AID 624172, 2012; also: % of control where 0% means no effect
GLP1R cytotox – qHTS of GLP-1 Receptor Inverse Agonists: Cytotox Screen | HEK293 cAMP-luciferase reporter cells, luminescence, 24 h | Potency, µM (titrated, usually from 38.3 µM), for inactives: top-dose activity change, negative = inhibition, actives largely listed as inhibitors | 410,000 compounds, 0.13% hits;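 also: loss of luciferase light is scored as toxicity; % is scaled to controls: 0 for no effect and ±100 for the full control effect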
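Cells in DMEM/10% Nu serum/1% pen-strep, 1536-well format. Pre-incubated 12 h, dosed with 23 nL compound, incubated a further 24 h. Luciferase detection, 12 min at room temp, luminescence.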
VP16 counter – VP16 counterscreen qHTS for inhibitors of ROR gamma transcriptional activity; Drosophila S2 Gal4-VP16 UAS-luciferase, luminescence, 20 h; 310,000 compounds, 3.5% hits; Potency, µM (series often up to 53.6 µM), for the others: at the top dose activity, negative = inhibition, usual class: inhibitors;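 also: Gal4-VP16 expression switched on by copper sulfate through the metallothionein promoter; % is scaled to controls: 0 for no effect and ±100 for the full control effect; nearly all actives have a fitted effect of over 50% in size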
RORg inh – qHTS for inhibitors of ROR gamma transcriptional activity; Nuclear receptor ROR-gamma (Mus musculus), P51450; Drosophila S2 Gal4-RORgamma UAS-luciferase reporter, 20 h; Potency, µM (highest dose often 53.6 µM), inactives show at the highest dose activity change, negative = inhibition, actives largely listed as inhibitors; 310,000 compounds, 5.4% hits; AID 2551, 2010; also: % is scaled to controls: 0 for no effect and ±100 for the full control effect; nearly all actives have a fitted effect of over 60% in size
Target sequence (P51450 whole entry, looked up, the tested form may be a part): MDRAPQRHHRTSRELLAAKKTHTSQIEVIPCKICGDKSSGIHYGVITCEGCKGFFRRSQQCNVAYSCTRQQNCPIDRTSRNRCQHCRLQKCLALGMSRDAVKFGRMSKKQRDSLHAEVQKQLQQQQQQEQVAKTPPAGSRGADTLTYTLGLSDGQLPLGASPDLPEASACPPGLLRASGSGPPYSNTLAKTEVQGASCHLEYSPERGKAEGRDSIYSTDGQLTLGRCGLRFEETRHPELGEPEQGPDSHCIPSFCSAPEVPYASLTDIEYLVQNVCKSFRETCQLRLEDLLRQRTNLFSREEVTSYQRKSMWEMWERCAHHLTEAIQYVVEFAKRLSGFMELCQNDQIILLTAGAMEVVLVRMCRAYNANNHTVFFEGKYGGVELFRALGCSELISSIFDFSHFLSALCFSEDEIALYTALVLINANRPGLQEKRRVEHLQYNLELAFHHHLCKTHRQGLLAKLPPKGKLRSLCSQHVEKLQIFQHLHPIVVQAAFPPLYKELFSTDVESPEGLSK
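Using a luciferase readout, inhibitors were identified by reduced reporter activity in Drosophila cells coexpressing a copper-inducible Gal4–ROR gamma fusion and UAS-driven Photinus luciferase, incubated 20 hr after 700 uM copper sulfate.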
Active calls of the source: *; ? = inconclusive; nt = no result shown; [ ] = dose if it differs, or a comment. Hits are enriched below; roughly 5.9% of the tested compounds scored in any of these assays. Calls follow the shape of the dose curve; as a rule, active = well fitted curve in the direction sought with a large enough effect; inconclusive = small, poorly fitted or top-dose-only effect, or another doubt; inactive = no such curve, though single readings can be large; an effect the other way counts as inactive or inconclusive. Potency is read from the fitted curve at half-maximal effect.

SMILES	GLP1R inv ag	GLP-1R agonist	GLP1R cytotox	VP16 counter	RORg inh
O=S(=O)(/N=S1\CC=CCN1S(=O)(=O)c1ccccc1)c1ccccc1 (stereo not drawn)	8.7%	1.1%	0.7%	nt	nt
CCN(CC)C(=O)c1[nH]cnc1C(=O)N[C@@H](Cc1ccccc1)C(=O)OCc1ccccc1	-3.8%	3.5%	9.1%	?	14.1µM*
Cc1ccc(C(=O)NC(=S)NCc2ccco2)cc1	-26.2%	4.5%	-17.4%	?	10µM*
Clc1ccccc1NN=Cc1ccccn1	3.98µM*	4.9%	-16.3%	nt	nt
CCOc1ccc(NC(=O)c2c(NC(=O)c3ccccc3F)sc3c2CCC3)cc1	-3.3%	nt	7.3%	nt	nt
CCC(=O)N/N=C/c1ccc(-c2ccc([N+](=O)[O-])cc2)o1	20.9%	24.9%	0.8%	9.3%	-9.1%
COCCCNC(=O)CSc1nc(-c2cccc(F)c2)[nH]c1-c1ccccc1	-17.1%	nt	6.0%	nt	nt
COc1ccccc1NC(=O)C1=C(C)Nc2nc(SCc3ccccc3Cl)nn2C1c1ccccn1 (stereo not drawn)	1.8%	-0.7%	3.8%	nt	nt
COC(=O)N/N=C1\CCCc2c(C)cc(C)cc21	26.0%	0.8%	-0.2%	-2.7%	4.7%
N#C/C(=C\c1cn(Cc2ccccc2)c2ccccc12)C(=O)NCc1ccco1	8.8%	1.9%	153.1%	-14.3%	15.2%
CCOCCc1nn2c(=O)cc(COC(=O)c3ccc(NC(=O)C4CCCCC4)cc3)nc2s1	?	nt	-7.7%	nt	nt
CC1C(=O)C(=O)C=CN1C (stereo not drawn)	nt	-0.7%	nt	-1.1%	-6.7%
O=C(Nc1cccc(C(=O)O)c1)Nc1ccc2c(c1)OCO2	?	-5.2%	-7.6%	11.2µM*	10µM*
COc1ccc(/C=C2\SC(=S)N(CCCC(=O)Nc3cc(C)on3)C2=O)cc1OC	-15.6%	4.6%	16.4%	5.01µM*	2µM*
COc1ccc(-c2nn(-c3ccccc3)cc2C(=O)Nc2nccs2)cc1	?	-2.0%	?	11.2µM*	7.08µM*
CN(CC(=O)Nc1ccccc1Br)C(=O)c1ccc(-c2ccc(Cl)cc2)o1	-29.4%	0.2%	-18.6%	5.62µM*	?
CCOc1ccc(-n2c(SCC(=O)NCC3CCCO3)nc3c([nH]c4ccccc43)c2=O)cc1 (stereo not drawn)	13.6%	3.5%	-4.2%	nt	nt
C=C1C(=O)C=C2CN(C(=O)c3ccccc3)[C@@](Cc3ccc(OC)cc3)(C(=O)OC)[C@@H]12	nt	nt	nt	0.708µM*	3.98µM*
O=C(CSc1nnc(COc2ccccc2)o1)Nc1cc(C(F)(F)F)ccc1Cl	3.3%	nt	13.1%	nt	nt
COCc1cc(=O)n2[nH]cc(-c3ccccc3)c2n1	47.5%	-0.3%	6.4%	10µM*	12.6µM*
Cc1ccc(S(=O)(=O)n2nc(C)cc2C)cc1	4.7%	0.1%	-3.8%	5.7%	-4.8%
CCCOC(=O)Nc1ccc(N2CCCCC2)cc1	0.0%	1.7%	0.2%	?	11.2µM*
CCn1c(C)nc2cc(S(=O)(=O)C(F)(F)C(F)C(F)(F)F)ccc21 (stereo not drawn)	2.6%	0.0%	5.9%	3.98µM*	-25.3%
CC1CCC2C(=O)OC(CN=[N+]=[N-])CN2C1c1ccc(Br)cc1 (stereo not drawn)	nt	nt	nt	6.1%[10 µM]	-6.2%[10 µM]
CCOc1ccc(CSCCNC(=S)Nc2ccc(OC)cc2)cc1	?	-2.6%	?	7.08µM*	2µM*
SMILES	GLP1R inv ag	GLP-1R agonist	GLP1R cytotox	VP16 counter	RORg inh
COc1cc(/C=N/NC(=S)NC(C)C)ccc1OCC(=O)Nc1c(C)cc(C)cc1C	-3.3%	0.9%	-18.6%	0.501µM*	0.708µM*
C=CCc1c(C)nc(C)nc1N/N=C/c1ccccc1O	?	-4.0%	?	5.01µM*	?
COc1ccc(NC2=NC3(CCCCC3)N=C(N)N2)cc1	8.5%	2.4%	-4.0%	-0.5%	15.5%
CC(=O)Nc1ccc(N=NC2C(=O)N(C(N)=S)N=C2C)cc1 (stereo not drawn)	16.3%	22.8%	-22.4%	8.91µM*	5.01µM*
COc1ccc(/C=C/C(=O)c2ccc(O)cc2O)cc1	nt	nt	nt	?	0.0398µM*
Cc1ccc(C=Nc2ccccc2C(N)=O)o1	4.1%	0.9%	14.9%	20µM*	?
S=C(Nc1cccnc1)Nc1ccccc1Br	6.4%[0.307 µM]	-7.6%	-1.5%[0.307 µM]	-8.4%	-13.2%
NS(=O)(=O)c1ccc(CCNC(=O)CSc2nc3ccsc3c(=O)n2CC(=O)O)cc1	2.2%	-1.9%	-0.3%	-6.4%	-62.2%
CC(C)(C)c1cccc(C2(O)C(=O)c3ccccc3C2=O)c1O	?	20.9%	2.4%	12.6µM*	-27.5%
CC(NC(=S)NC1CCCCC1)C(c1cccs1)N1CCOCC1 (stereo not drawn)	0.2%	11.9%	-7.1%	?	8.91µM*
CCOc1cc(/C=C2\SC(=N)N(c3nccs3)C2=O)ccc1OCCN1CCOCC1	-20.1%	19.4%	-12.8%	2.82µM*	0.562µM*
CC(=O)OC1CCC2(C)C(=CC=C3C2CCC2(C)C3CCC2C(C)/C=C/C(C)C(C)C)C1(C)C (stereo not drawn)	nt	nt	nt	0.7%	7.3%
Clc1nssc1=Nc1nncs1	18.3%	-4.0%	6.4%	nt	nt
Nc1nc2c(c(=O)[nH]1)N(C=O)C(CNc1ccc(C(=O)NC(CCC(=O)O)C(=O)O)cc1)CN2 (stereo not drawn)	nt	nt	nt	4.0%	12.6%
O=C1CC(Sc2nnnn2-c2ccccc2)C(=O)N1c1cccc(Cl)c1 (stereo not drawn)	?	-31.7%	-10.4%	3.16µM*	3.55µM*
O=C(NCC(c1ccc2c(c1)OCO2)N1CCN(c2ccccc2)CC1)C(=O)Nc1ccc(F)cc1 (stereo not drawn)	3.0%	nt	0.1%	nt	nt
CC1=NN(C(N)=S)C(=O)C1N=Nc1ccc([N+](=O)[O-])cc1 (stereo not drawn)	?	-3.1%	?	1.26µM*	0.159µM*
COc1cccc(C2c3c(-c4ccccc4O)n[nH]c3C(=O)N2CCc2ccc(OC)c(OC)c2)c1 (stereo not drawn)	-28.7%	nt	0.8%	nt	nt
c1ccc2oc(-c3csc(NCC4CCCO4)n3)cc2c1 (stereo not drawn)	5.0%[0.307 µM]	-0.9%	14.4%[0.307 µM]	?	7.94µM*
CCOC(=O)c1cc2c(=O)n3ccccc3nc2n(C(C)C)c1=NC(=O)C(C)(C)Oc1ccc(Cl)cc1	16.5%	nt	144.8%	nt	nt
CCc1cc2c(nc1CC)CCN(CC/C(C)=N/OC[C@@H](O)[C@@H]1O[C@@H]3OC(C)(C)O[C@@H]3[C@H]1O)C2	nt	nt	nt	10.6%[10 µM]	18.1%[10 µM]
[O-]/[N+](=N\O)c1ccccc1	nt	nt	nt	-5.6%	-1.0%
CN(Cc1ccccc1)C(=S)NC(=O)c1ccc(-c2ccccc2)cc1	2.2%	7.4%	?	0.0891µM*	0.282µM*
CC1=NN(C(=O)c2ccc(Cn3nc(C)c(Br)c3C)cc2)C(O)(C(F)(F)F)C1 (stereo not drawn)	?	1.7%	-0.4%	12.6µM*	?
CCC(=O)c1ccc(OCC(O)Cn2c(C)nc3ccccc32)cc1 (stereo not drawn)	-11.9%	-5.9%	-7.8%	7.94µM*	?
O=C(c1ccc2nc(N3CCOCC3)sc2c1)N1CCC(Cc2ccccc2)CC1	?	-4.9%	0.1%	0.224µM*	?
CC(C)CO/N=C1/C[C@@H](O)[C@@H](O)[C@@H]2[C@@H]3C(=O)N(C(C)(C)C)C(=O)[C@H]3CC[C@H]12	nt	nt	nt	-7.1%[10 µM]	12.6%[10 µM]
O=C(CNC(=O)Cc1ccccc1)NCc1cccc(C(F)(F)F)c1	-0.2%	2.9%	-5.4%	-9.7%	7.3%
